# Results published in PubChem BioAssay AID1479144 (National Center for Advancing Translational Sciences (NCATS), 2020).
# Results filed as inconclusive are left out. Where a call stands in place of a potency, no number is given. Active and inactive are the calls of the source. Calls follow the shape of the full dose curve.
# Assay: Confirmatory qHTS for Vero E6 cytotoxicity: counterscreen for inhibitors of SARS-S pseudo-typed particle cell entry
# Settings: cell viability; series mostly up to 57.1 µM
SMILES,Potency,"activity change, negative = cytotoxicity"
CN1CCC(=C2c3ccccc3CCc3sccc32)CC1,inactive,–
O=c1ccc2ccccc2o1,inactive,–
Cc1nnc(C(=O)NC(C)(C)c2nc(C(=O)NCc3ccc(F)cc3)c(O)c(=O)n2C)o1,inactive,–
COc1cc2c(cc1Cc1cccc(Cl)c1F)c(=O)c(C(=O)O)cn2[C@H](CO)C(C)C,inactive,–
CC(C)(C)NC(=O)[C@H]1CC[C@H]2[C@@H]3CC[C@H]4NC(=O)C=C[C@]4(C)[C@H]3CC[C@]12C,inactive,–
O=C(O)c1cc(O)c2c(c1)[C@H]([C@H]1c3cc(C(=O)O)cc(O)c3C(=O)c3c(O[C@@H]4O[C@H](CO)[C@@H](O)[C@H](O)[C@H]4O)cccc31)c1cccc(O[C@@H]3O[C@H](CO)[C@@H](O)[C@H](O)[C@H]3O)c1C2=O,inactive,–
C/C=C(/C)C(=O)O[C@H]1C(C)=CC23C(=O)C(C=C(CO)[C@@H](O)[C@]12O)[C@H]1[C@@H](C[C@H]3C)C1(C)C (stereo partly drawn),inactive,–
COc1cc2nccc(Oc3ccc(NC(=O)NC4CC4)c(Cl)c3)c2cc1C(N)=O,inactive,–
C=CC1(C)CC(=O)C2(O)C(C)(O1)C(OC(C)=O)C(OC(=O)CCN(C)C)C1C(C)(C)CCC(O)C12C (stereo not drawn),inactive,–
CNCCCC12CCC(c3ccccc31)c1ccccc12,inactive,–
N=C(N)c1ccc(OCCCCCOc2ccc(C(=N)N)cc2)cc1,21.5 µM (active),–
CC[C@@]1(O)C(=O)OCc2c1cc1n(c2=O)Cc2cc3c([N+](=O)[O-])cccc3nc2-1,3.93 µM (active),–
CC(=O)OCC1=C(C(=O)O)N2C(=O)[C@@H](NC(=O)Cc3cccs3)[C@H]2SC1,inactive,–
C[n+]1c2cc(N)ccc2cc2ccc(N)cc21 (tested in a mixture with another compound),10.8 µM (active),–
COc1c(OCCCN2CCOCC2)ccc2c3n(c(=NC(=O)c4cnc(N)nc4)nc12)CCN3,–,-8.49% [at 11.2 µM] (inactive)
CCCCCCCCCCCCCC[n+]1ccc(C)cc1,4.29 µM (active),–
C[C@H]1[C@H](OC(=O)CCC(=O)O)O[C@@H]2O[C@@]3(C)CC[C@H]4[C@H](C)CC[C@@H]1[C@@]24OO3,inactive,–

SMILES,Potency,"activity change, negative = cytotoxicity"
O=c1[nH]c(=O)n([C@H]2C[C@H](O)[C@@H](CO)O2)cc1C(F)(F)F,inactive,–
CCCCc1oc2ccccc2c1C(=O)c1cc(I)c(OCCN(CC)CC)c(I)c1,inactive,–
CCOc1ccc(Cc2nccc3cc(OCC)c(OCC)cc23)cc1OCC,27.1 µM (active),–
CC(C)C[C@H](NC(=O)[C@H](CCc1ccccc1)NC(=O)CN1CCOCC1)C(=O)N[C@@H](Cc1ccccc1)C(=O)N[C@@H](CC(C)C)C(=O)[C@@]1(C)CO1,0.681 µM (active),–
CCCCCCNC(=O)n1cc(F)c(=O)[nH]c1=O,inactive,–
CN1CCC[C@@H]1CCO[C@](C)(c1ccccc1)c1ccc(Cl)cc1,inactive,–
CC[C@@]1(O)C(=O)OCc2c1cc1n(c2=O)Cc2c-1nc1ccccc1c2/C=N/OC(C)(C)C,17.1 µM (active),–
CC(C)OC(=O)OCOP(=O)(CO[C@H](C)Cn1cnc2c(N)ncnc21)OCOC(=O)OC(C)C,inactive,–
CC(C)(C)C(=O)OCOP(=O)(COCCn1cnc2c(N)ncnc21)OCOC(=O)C(C)(C)C,inactive,–
CN(C/C=C/c1ccccc1)Cc1cccc2ccccc12,inactive,–
CC[C@H](C)C(=O)O[C@H]1C[C@@H](C)C=C2C=C[C@H](C)[C@H](CC[C@@H]3C[C@@H](O)CC(=O)O3)[C@H]21,9.61 µM (active),–
CCCCCCCCCCCCOCCOCCOCCOCCOCCOCCOCCOCCOCCO,inactive,–
CN1CCC(=C2c3ccccc3C=Cc3ccccc32)CC1,inactive,–
Cc1cn([C@H]2C[C@H](N=[N+]=[N-])[C@@H](CO)O2)c(=O)[nH]c1=O,inactive,–
CCC(C)(C)C(=O)O[C@H]1C[C@@H](C)C=C2C=C[C@H](C)[C@H](CC[C@@H]3C[C@@H](O)CC(=O)O3)[C@H]21,5.41 µM (active),–
Cc1cc(-n2c(=O)[nH]c(=O)n(C)c2=O)ccc1Oc1ccc(S(=O)(=O)C(F)(F)F)cc1,inactive,–
